According to the supplement of paper PMC10849652:
The full data set covers some 7,900 targets. This sample favours those with a hit. About 0.6% of all pairs of compound and target were hits.

These targets were tested with c1cc(OCCN2CCCCC2)cc(-c2n[nH]c3ccc(-c4nnc[nH]4)cc23)c1 (assay: log2 fold change, soluble protein after heating vs DMSO (PISA); higher = thermal stabilisation; K562 cells, 10 uM, 30 min; active = over 0.2 and 3.5 SD of the protein, either way, in both replicates (recomputed)).
Method in brief: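 K562 cells at 2×10^6 cells/mL were exposed to 10 μM compound for 30 min, then aliquots were heated for 3 min across 48°C-58°C, pooled, and extracted in PBS containing 0.5% NP-40 at 4°C. The supernatant after 21,000xg for 90 min was taken as soluble protein and measured by TMTpro 16plex LC-MS/MS with channel sums equalised. Thermal stability is reported relative to control samples, with values from duplicates. Fold changes are given on a log2 scale.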

UniProt Q9Y385, sequence (Q9Y385 whole entry, looked up): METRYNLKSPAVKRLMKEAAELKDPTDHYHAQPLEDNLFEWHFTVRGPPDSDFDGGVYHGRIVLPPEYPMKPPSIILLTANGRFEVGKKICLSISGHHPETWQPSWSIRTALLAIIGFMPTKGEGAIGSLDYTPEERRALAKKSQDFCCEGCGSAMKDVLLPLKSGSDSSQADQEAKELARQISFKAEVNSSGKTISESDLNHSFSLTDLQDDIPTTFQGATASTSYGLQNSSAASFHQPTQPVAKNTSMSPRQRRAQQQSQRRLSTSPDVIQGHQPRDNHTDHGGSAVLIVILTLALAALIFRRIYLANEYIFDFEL
UniProt Q92973, sequence (Q92973 whole entry, looked up): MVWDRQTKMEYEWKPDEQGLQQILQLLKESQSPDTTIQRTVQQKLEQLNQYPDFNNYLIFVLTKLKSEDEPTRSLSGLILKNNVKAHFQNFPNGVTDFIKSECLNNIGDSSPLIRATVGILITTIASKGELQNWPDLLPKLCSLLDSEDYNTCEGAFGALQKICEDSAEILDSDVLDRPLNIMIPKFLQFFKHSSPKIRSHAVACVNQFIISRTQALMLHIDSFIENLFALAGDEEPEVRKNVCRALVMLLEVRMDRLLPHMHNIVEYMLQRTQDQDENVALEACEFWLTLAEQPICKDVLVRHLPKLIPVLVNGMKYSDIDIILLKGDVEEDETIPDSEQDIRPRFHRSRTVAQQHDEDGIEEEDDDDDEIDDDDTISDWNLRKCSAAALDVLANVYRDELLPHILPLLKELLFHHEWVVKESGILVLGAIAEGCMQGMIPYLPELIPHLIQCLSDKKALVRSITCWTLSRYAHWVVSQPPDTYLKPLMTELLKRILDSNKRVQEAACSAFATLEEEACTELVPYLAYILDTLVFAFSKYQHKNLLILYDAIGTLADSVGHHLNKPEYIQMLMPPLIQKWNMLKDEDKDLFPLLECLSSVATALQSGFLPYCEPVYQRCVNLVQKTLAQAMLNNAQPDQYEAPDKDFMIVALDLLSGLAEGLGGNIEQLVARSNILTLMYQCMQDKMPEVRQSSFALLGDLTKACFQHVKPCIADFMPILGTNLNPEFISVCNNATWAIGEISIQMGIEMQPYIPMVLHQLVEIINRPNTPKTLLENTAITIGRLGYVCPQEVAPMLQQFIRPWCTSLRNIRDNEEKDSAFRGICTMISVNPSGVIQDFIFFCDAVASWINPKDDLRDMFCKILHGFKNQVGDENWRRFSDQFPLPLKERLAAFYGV
UniProt Q9UID3, sequence (Q9UID3 whole entry, looked up): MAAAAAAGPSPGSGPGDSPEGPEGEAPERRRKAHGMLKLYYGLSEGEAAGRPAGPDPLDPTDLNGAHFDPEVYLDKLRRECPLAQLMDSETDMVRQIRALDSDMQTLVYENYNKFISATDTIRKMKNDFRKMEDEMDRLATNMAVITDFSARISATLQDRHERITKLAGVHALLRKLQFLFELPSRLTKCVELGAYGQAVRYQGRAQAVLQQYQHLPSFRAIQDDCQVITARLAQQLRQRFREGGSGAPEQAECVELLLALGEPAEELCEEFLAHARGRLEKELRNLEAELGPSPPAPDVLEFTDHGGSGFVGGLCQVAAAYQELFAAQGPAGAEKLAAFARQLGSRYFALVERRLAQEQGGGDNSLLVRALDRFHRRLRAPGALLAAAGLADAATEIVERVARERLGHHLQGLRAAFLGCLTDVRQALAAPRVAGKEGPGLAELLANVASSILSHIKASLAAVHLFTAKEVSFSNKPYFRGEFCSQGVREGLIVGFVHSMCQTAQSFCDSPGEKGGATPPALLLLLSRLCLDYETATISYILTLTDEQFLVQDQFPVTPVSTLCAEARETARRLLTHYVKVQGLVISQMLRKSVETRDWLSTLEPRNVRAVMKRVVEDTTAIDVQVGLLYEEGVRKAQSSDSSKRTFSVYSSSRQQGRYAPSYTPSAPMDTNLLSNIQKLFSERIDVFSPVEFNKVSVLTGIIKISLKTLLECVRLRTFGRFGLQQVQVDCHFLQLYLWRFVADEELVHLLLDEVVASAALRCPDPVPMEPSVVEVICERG
UniProt Q7Z6J8, sequence (Q7Z6J8 whole entry, looked up): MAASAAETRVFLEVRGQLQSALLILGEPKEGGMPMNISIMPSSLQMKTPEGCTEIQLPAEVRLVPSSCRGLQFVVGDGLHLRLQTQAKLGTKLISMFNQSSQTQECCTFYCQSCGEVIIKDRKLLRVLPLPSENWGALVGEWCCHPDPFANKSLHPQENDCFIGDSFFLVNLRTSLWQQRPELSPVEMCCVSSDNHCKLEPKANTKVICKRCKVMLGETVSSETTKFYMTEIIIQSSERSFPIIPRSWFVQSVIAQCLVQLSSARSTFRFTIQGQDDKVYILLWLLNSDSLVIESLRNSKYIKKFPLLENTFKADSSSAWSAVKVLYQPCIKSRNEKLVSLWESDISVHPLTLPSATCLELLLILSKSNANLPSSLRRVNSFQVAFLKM
UniProt Q96K49, sequence (Q96K49 whole entry, looked up): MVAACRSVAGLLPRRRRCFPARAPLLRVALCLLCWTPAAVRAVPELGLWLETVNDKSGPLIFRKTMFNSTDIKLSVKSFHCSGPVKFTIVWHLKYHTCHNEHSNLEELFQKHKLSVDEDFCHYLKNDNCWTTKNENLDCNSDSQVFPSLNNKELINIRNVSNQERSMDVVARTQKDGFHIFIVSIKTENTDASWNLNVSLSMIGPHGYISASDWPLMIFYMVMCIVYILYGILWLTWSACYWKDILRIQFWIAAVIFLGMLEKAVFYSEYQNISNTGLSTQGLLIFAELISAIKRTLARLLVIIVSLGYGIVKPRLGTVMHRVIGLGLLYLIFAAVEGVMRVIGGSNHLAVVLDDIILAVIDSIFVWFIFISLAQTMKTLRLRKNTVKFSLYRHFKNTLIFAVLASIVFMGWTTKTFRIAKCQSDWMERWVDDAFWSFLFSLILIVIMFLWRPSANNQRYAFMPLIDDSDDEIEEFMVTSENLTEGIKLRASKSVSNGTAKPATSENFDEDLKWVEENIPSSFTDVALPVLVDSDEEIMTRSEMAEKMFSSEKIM
UniProt O95155, sequence (O95155 whole entry, looked up): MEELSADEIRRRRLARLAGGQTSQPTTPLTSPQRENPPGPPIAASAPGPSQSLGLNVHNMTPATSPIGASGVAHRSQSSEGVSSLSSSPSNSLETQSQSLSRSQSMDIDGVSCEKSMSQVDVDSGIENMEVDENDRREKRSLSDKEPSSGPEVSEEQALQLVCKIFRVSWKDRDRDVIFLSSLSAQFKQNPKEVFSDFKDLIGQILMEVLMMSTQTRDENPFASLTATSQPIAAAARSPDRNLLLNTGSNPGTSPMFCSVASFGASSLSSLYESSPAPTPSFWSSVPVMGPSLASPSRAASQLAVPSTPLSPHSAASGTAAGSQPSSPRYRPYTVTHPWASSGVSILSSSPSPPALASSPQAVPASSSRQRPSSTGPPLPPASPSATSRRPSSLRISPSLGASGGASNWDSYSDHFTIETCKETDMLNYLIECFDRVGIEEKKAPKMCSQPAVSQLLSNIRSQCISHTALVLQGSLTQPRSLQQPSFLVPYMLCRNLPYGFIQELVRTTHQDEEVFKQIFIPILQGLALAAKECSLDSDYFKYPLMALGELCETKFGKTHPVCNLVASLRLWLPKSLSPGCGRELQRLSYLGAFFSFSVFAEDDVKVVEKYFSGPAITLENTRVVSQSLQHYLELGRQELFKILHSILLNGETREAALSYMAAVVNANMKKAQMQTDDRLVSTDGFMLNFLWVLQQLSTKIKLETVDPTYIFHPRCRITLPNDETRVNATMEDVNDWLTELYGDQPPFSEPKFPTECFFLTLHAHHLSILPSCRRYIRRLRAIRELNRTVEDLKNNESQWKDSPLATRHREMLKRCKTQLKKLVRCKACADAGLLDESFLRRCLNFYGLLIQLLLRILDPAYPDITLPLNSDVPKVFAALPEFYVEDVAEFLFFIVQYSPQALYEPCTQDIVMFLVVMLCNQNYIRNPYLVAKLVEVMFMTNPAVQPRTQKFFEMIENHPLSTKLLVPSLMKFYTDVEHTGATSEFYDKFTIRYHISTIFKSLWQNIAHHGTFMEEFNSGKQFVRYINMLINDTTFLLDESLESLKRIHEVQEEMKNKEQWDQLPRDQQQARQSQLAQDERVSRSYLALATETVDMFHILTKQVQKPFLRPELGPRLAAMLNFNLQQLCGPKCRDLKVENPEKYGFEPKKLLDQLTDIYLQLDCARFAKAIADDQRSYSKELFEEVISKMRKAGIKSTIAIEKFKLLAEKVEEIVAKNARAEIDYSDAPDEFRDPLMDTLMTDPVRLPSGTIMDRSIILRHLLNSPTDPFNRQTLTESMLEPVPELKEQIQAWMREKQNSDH
UniProt Q96AJ9, sequence (Q96AJ9 whole entry, looked up): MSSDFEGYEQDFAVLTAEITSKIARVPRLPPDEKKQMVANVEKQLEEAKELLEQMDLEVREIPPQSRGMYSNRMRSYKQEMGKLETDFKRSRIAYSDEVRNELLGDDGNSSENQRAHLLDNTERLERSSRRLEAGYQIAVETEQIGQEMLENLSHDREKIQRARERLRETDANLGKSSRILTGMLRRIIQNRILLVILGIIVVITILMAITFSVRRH
UniProt P54578, sequence (P54578 whole entry, looked up): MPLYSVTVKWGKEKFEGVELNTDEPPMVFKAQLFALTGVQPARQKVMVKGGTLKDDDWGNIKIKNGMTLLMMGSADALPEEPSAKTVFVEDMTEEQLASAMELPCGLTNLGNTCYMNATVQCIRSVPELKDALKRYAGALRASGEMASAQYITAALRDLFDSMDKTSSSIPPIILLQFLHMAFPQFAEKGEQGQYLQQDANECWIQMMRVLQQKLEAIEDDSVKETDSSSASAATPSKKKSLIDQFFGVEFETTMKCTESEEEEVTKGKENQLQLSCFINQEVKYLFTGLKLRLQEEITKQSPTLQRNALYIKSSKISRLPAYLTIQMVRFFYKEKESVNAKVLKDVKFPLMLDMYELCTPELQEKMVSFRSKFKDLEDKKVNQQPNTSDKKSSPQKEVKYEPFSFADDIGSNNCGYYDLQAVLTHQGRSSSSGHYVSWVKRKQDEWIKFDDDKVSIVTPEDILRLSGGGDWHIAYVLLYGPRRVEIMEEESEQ
UniProt Q9UDW1, sequence (Q9UDW1 whole entry, looked up): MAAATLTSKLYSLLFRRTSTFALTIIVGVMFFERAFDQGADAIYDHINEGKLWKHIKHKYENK

log2 fold change, inactive:
VTA1 (UniProt Q9NP79) 0.009
UBE4B isoform 4 (UniProt O95155) -0.014
USO1 isoform 2 (UniProt O60763) -0.013
VPS16 (UniProt Q9H269) 0
WAPL isoform 3 (UniProt Q7Z5K2) 0.078
VTI1A (UniProt Q96AJ9) -0.039
VPS8 (UniProt Q8N3P4) -0.012
UFL1 (UniProt O94874) -0.048
UTP4 (UniProt Q969X6) -0.03
UTP14A (UniProt Q9BVJ6) -0.092
UGGT1 (UniProt Q9NYU2) -0.035
VPS18 (UniProt Q9P253) 0.005
UBA6 -0.004
TMEM161A (UniProt Q9NX61) -0.098
TNFRSF10A (UniProt O00220) -0.07
TRMT61A (UniProt Q96FX7) -0.146
TRAPPC8 (UniProt Q9Y2L5) -0.205
UBE2S (UniProt Q16763) -0.032
UBE2E3 (UniProt Q969T4) -0.007
UCHL5 (UniProt Q9Y5K5) -0.026
VTI1B (UniProt Q9UEU0) -0.03
TNPO1 (UniProt Q92973) -0.066
UQCR10 (UniProt Q9UDW1) -0.026
TMEM87B (UniProt Q96K49) -0.117
USP34 (UniProt Q70CQ2) -0.074
USP14 (UniProt P54578) 0.005
VPS51 (UniProt Q9UID3) 0.1
UBE2J1 (UniProt Q9Y385) -0.09
UBE3D (UniProt Q7Z6J8) -0.164
TRAM1 (UniProt Q15629) -0.021
TOP2A isoform 4 (UniProt P11388) -0.205
XPNPEP3 (UniProt Q9NQH7) -0.022
TRAPPC2L (UniProt Q9UL33) -0.099
XPO5 (UniProt Q9HAV4) -0.042
WDHD1 (UniProt O75717) -0.001
VDAC1 (UniProt P21796) -0.009
